Results reported in PubChem BioAssay AID1851 (National Center for Advancing Translational Sciences (NCATS), 2009).
Screen size: about 16,000 compounds; about 4,000 (25%) were called active. About 26% were inconclusive and are not listed. The call rests on the fitted dose curve; in most records, active means well fitted curve in the direction sought with a large enough effect; inconclusive means small, poorly fitted or top-dose-only effect, or effect the other way; inactive means no such curve, though single readings can be large or run the other way. The list is a sample of the results.

Biological target: Cytochrome P450 2C9 (Homo sapiens) (UniProt P11712)
Test: Cytochrome panel assay with activity outcomes
Details: recombinant CYP, pro-luciferin dealkylation, luminescence, p450-cyp2c9; series mostly up to 57.1 µM; activity, negative = inhibition: at the top concentration
On the % scale 0 is the no-effect control and ±100 the full control effect.

Sequence of Cytochrome P450 2C9 (Homo sapiens) (P11712 whole entry, looked up): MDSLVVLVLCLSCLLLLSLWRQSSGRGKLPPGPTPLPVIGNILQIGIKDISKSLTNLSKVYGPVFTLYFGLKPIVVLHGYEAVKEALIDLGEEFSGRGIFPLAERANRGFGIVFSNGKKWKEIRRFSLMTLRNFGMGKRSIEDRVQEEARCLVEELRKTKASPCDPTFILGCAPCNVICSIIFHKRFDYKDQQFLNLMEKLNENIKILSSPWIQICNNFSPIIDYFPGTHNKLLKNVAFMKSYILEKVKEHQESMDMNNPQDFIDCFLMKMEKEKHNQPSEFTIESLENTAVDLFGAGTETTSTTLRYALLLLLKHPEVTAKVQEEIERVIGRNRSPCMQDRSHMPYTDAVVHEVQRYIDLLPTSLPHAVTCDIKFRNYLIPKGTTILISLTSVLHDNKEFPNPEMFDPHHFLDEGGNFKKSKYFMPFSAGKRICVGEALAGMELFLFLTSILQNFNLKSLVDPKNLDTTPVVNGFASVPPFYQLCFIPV

| SMILES | AC50 | activity, negative = inhibition |
| --- | --- | --- |
| COc1ccc(CNc2ncncc2-c2ccc(N(C)C)cc2)c(OC)c1 |  | -16.8% [at 2.29 µM] (inactive) |
| COc1ccc(C2c3c(ncn(CCN4CCOCC4)c3=N)Oc3ccc4ccccc4c32)cc1OC (stereo unspecified) | 8.91 µM (active) |  |
| CCOC(=O)N1CCC(NC(=O)c2cc(S(=O)(=O)N3CCCC3)cn2C)CC1 | 7.08 µM (active) |  |
| Cc1cc(=Nc2ccc3c(c2)c(N)cc(C)[n+]3C)nc(N)n1C |  | 13% [at 11.4 µM] (inactive) |
| O=C(O)C[C@H](Cc1ccc2c(c1)OCO2)C(=O)O |  | -23.6% [at 11.4 µM] (inactive) |
| CN1CCC[C@@H]1CCO[C@](C)(c1ccccc1)c1ccc(Cl)cc1 |  | 2.58% [at 25.6 µM] (inactive) |
| Cc1ccc(C)c(S(=O)(=O)N2CCC(c3nc4c(nnn4Cc4ccc(F)cc4)c(=O)[nH]3)CC2)c1 | 1.58 µM (active) |  |
| Cc1ccc(C)c(NC(=O)Cn2nnc(C(=O)NCc3cccs3)c2N)c1 |  | -22% (inactive) |
| CCOC(=O)c1cnc(SCCc2ccccc2)nc1N | 11.2 µM (active) |  |
| COc1ccc(CC(=O)Nc2ccc(-c3noc(-c4cccc(OC)c4)n3)cc2)cc1 |  | -12.6% (inactive) |
| Cc1ccc(/C=C/C(=O)N2CC(C)CC(C)C2)o1 (stereo unspecified) | 15.8 µM (active) |  |
| CCOC(=O)c1cc(CC)sc1NC(=O)C(c1ccccc1)c1ccccc1 | 6.31 µM (active) |  |
| N#C/C(=C\c1cc(Cl)cc(Cl)c1O)C(=O)NC1CCCCC1 | 12.6 µM (active) |  |
| CC(=O)Nc1ccc2c(c1)C(=Nc1ccc(C(=O)O)cc1)c1ccccc1-2 |  | 16.5% [at 11.4 µM] (inactive) |
| Cc1cccc(NC(=S)N(CCc2nc3cc(C)c(C)cc3[nH]2)Cc2cccnc2)c1 | 7.94 µM (active) |  |
| Cc1ccc(OCC(=O)NNC(=O)CCC(=O)NCc2ccccc2)cc1 |  | -12% (inactive) |
| COc1cccc2c1C(=O)c1c(O)c3c(c(O)c1C2=O)C[C@](O)(C(=O)CO)C[C@H]3O[C@@H]1C[C@H](N)[C@H](O)[C@H](C)O1 |  | -8.75% [at 25.6 µM] (inactive) |
| NC1(C(=O)O)CC(C(=O)O)C1 (stereo unspecified) |  | -10.1% (inactive) |
| N[C@H](C(=O)O)c1ccc(O)c(C(=O)O)c1 |  | 7.54% (inactive) |
| COc1ccc(C(=O)N2CCC3(CCCN(Cc4ccccc4)C3)CC2)cc1 |  | 4.43% (inactive) |
| CCC(=O)c1ccc(OCC(O)CN(CCc2ccccc2)Cc2ccccc2)cc1 (stereo unspecified) | 3.16 µM (active) |  |
| CC(C)NC(=O)N1CCCC2(CCN(C(=O)c3ccco3)CC2)C1 |  | 1.86% (inactive) |

| SMILES | AC50 | activity, negative = inhibition |
| --- | --- | --- |
| CC1CSc2nc3sc4c(c3c(=O)n21)CCCC4 (stereo unspecified) | 14.1 µM (active) |  |
| O=C(N/N=C/c1ccco1)/C(=C/c1cccc([N+](=O)[O-])c1)NC(=O)c1ccccc1 |  | -23.4% (inactive) |
| O=C1N=C(N2CCOCC2)S/C1=C/c1cccs1 |  | 11.2% (inactive) |
| COc1ccc([N+](=O)[O-])cc1N(CC(O)CN(CC(C)C)CC(C)C)S(=O)(=O)c1ccccc1 (stereo unspecified) | 12.6 µM (active) |  |
| CCn1c(SCC(=O)Nc2ccccc2C(=O)OC)nnc1-c1ccc(N)cc1 | 22.4 µM (active) |  |
| CCN(CC)C(=O)COc1ccc(S(=O)(=O)N2CCOCC2)cc1 |  | -37.4% (inactive) |
| Cc1cc(SCC(=O)c2ccccc2)nc(SCC(=O)c2ccccc2)n1 | 0.891 µM (active) |  |
| CC(C)C1NC(=S)N(Cc2ccccc2)C1=O (stereo unspecified) | 8.91 µM (active) |  |
| CCNc1ccc(Br)cc(C(=O)/C=C/c2ccc3c(c2)OCO3)c1=O | 11.2 µM (active) |  |
| O=C(O)C(Cl)(c1ccccc1)c1ccccc1 |  | -22.8% [at 11.4 µM] (inactive) |
| C=CCn1c(C)c(C(C)=O)c(N2CCN(c3ccccc3)CC2)nc1=S | 12.6 µM (active) |  |
| C=CC1=C[C@@H](O)C2OC2C12OCCCO2 (stereo partly specified) |  | 12.2% [at 11.4 µM] (inactive) |
| Cc1cc(C(=O)N/N=C/c2cccc(OC(=O)c3ccco3)c2)n[nH]1 | 11.2 µM (active) |  |
| Cc1ccc(C(=O)COC(=O)CNC(=O)C(c2ccccc2)c2ccccc2)cc1[N+](=O)[O-] |  | 4.36% (inactive) |
| CO[C@H]1COC(=O)[C@H](C)COC(=O)C/C=C\[C@@H](C)[C@H](OC)COC(=O)C/C=C\[C@@H]1C |  | 8.36% [at 11.4 µM] (inactive) |
| Cc1cc(N2CCOCC2)nc(SCc2ccc(Cl)cc2Cl)n1 | 7.94 µM (active) |  |
| N#Cc1ccc(-c2ccccc2)nc1SCC(=O)c1cccc(Cl)c1 | 2 µM (active) |  |
| Cc1cccc(N2CCN(C(=O)CSCc3c(C)noc3C)CC2)c1C | 12.6 µM (active) |  |
| CC(=O)NC(CCS(C)(=O)=O)C(=O)Nc1c(F)cccc1F (stereo unspecified) |  | -3.82% (inactive) |
| COC(=O)c1[nH]c2ccc(Br)cc2c1NC(=O)CN1CCN(C2CCCCC2)CC1 |  | -5.13% (inactive) |
| COC(=O)CC[C@@H](C)[C@H]1CC[C@H]2[C@H]3CC[C@H]4C[C@@H]5CC[C@@]4(C)C3(O5)[C@@H](Br)[C@@H](Br)[C@@]12C | 2.51 µM (active) |  |
| Cc1cnc(CNc2nc(-c3ccoc3)nc3ccccc23)cn1 |  | -6.46% [at 2.29 µM] (inactive) |

| SMILES | AC50 | activity, negative = inhibition |
| --- | --- | --- |
| CCOc1ccc(C(=O)Nc2cnn(Cc3ccc(Cl)c(Cl)c3)c2)cc1 | 17.8 µM (active) |  |
| Cc1cccc(NC(=O)CSc2nc(-c3ccccc3)c(C#N)c(=O)[nH]2)c1C | 0.355 µM (active) |  |
| CCOC(=O)c1cnc2c(cnn2C)c1NCCCN(C)C |  | -2.53% (inactive) |
| COc1ccc(CNc2cc(-c3ccccc3CN(C)C)ncn2)c(OC)c1 |  | 4.22% [at 2.29 µM] (inactive) |
| CC(C)C(=O)Nc1cc2c(cc1C(=O)c1ccccc1)OCCO2 | 8.91 µM (active) |  |
| CO[C@H]1COC(=O)CCC[C@@H](C)[C@H](OC)COC(=O)[C@@H](C)NC(=O)C/C=C\[C@@H]1C |  | -11.7% [at 11.4 µM] (inactive) |
| CC(C)NC[C@H](O)c1ccc2ccccc2c1 | inactive |  |
| COc1cccc(Cn2c(=O)c(-c3cccs3)nc3cnc(N(C)C)nc32)c1 |  | -19.1% (inactive) |
| C#CCOC(=O)Nc1ccc(=O)n(Cc2c(Cl)cccc2Cl)c1 | 1.58 µM (active) |  |
| C[N+]1(C)CCc2cc3c(cc2[C@@H]1[C@@H]1C(=O)Oc2c1ccc1c2OCO1)OCO3 | inactive |  |
| Nc1n[nH]c2ccccc12 |  | -15.6% [at 11.4 µM] (inactive) |
| CN(C)C(=O)c1ccc(-c2cncnc2-n2ccnc2)cc1 |  | 12.6% [at 2.29 µM] (inactive) |
| CCCCN=c1sc(C(=O)OC)cc(=O)n1CCCC |  | -18.9% (inactive) |
| COc1cccc(Nc2ncc3nc(-c4ccccc4)c(=O)n(C)c3n2)c1 |  | -3.42% (inactive) |
| COc1cccc(-c2nc(NCc3cccs3)c3ccccc3n2)c1 |  | -29.3% [at 2.29 µM] (inactive) |
| CCCCOC(=O)Nc1nc2ccccc2s1 |  | 4.29% (inactive) |
| COc1ccc(NC(=O)CSc2nnc(C3CC3)n2-c2ccccc2)cc1 | 10 µM (active) |  |
| Cc1ccccc1-c1cc(NCc2ccccc2)ncn1 |  | -15.2% [at 2.29 µM] (inactive) |
| Cc1ccc(CN(C(=O)c2cc3ccccc3oc2=O)C2CCS(=O)(=O)C2)cc1 (stereo unspecified) | 11.2 µM (active) |  |
| COc1ccccc1CC(=O)Nc1cc2oc3ccccc3c2cc1OC | 3.98 µM (active) |  |
| C=CCNC(=O)c1ccc2nc(-c3ccccc3)c(-c3ccccc3)nc2c1 | 14.1 µM (active) |  |
| CCc1ncc(CO)n1Cc1cccc2ccccc12 |  | -1.15% [at 11.4 µM] (inactive) |

| SMILES | AC50 | activity, negative = inhibition |
| --- | --- | --- |
| CC[C@]1(O)C[C@@H]2CN(CCc3c([nH]c4ccccc34)[C@](C(=O)OC)(c3cc4c(cc3OC)N(C)[C@H]3[C@](O)(C(=O)OC)[C@@H](C(=O)OC)[C@@]5(CC)C=CCN6CC[C@@]43[C@@H]65)C2)C1 |  | -6.34% (inactive) |
| CC(C)c1ccc(OCc2ccc(C(=O)N3CCN(c4ccccn4)CC3)cc2)cc1 | 3.16 µM (active) |  |
| Cc1nc2cnc(Oc3ccccc3)nc2n(CCc2ccccc2)c1=O |  | -15.1% (inactive) |
| Cc1[nH]nc(N2CCCCCC2)c1[N+](=O)[O-] | 17.8 µM (active) |  |
| CSCC[C@H](NC(=O)c1nn(C)c(=O)c2ccccc12)c1nc2ccccc2[nH]1 | 2 µM (active) |  |
| CN(C)c1ncc2nc(-c3ccc(F)cc3)c(=O)n(CCC#N)c2n1 |  | -14.9% (inactive) |
| Cc1ccc(C(=O)NNC(=O)c2cc3cc4ccccc4nc3s2)cc1 |  | -26% (inactive) |
| CCN1C(=O)[C@H]2[C@H]3[C@H](O)[C@H](O)C/C(=N/NC(=O)OCc4ccccc4)[C@H]3CC[C@@H]2C1=O |  | -10.2% [at 11.4 µM] (inactive) |
| Cc1onc(-c2ccccc2Cl)c1C(=O)Nc1nnc(Cc2ccc(Cl)cc2)s1 | 1.26 µM (active) |  |
| CC(C)(CO[C@H]1C[C@H]2CC[C@@]1(C)C2(C)C)[N+](=O)[O-] |  | -3.36% [at 11.4 µM] (inactive) |
| CCOC(=O)N1CCN(C(=O)C(CC)n2nc(C)c3sc4ccccc4c3c2=O)CC1 (stereo unspecified) | 3.16 µM (active) |  |
| CCOC(=O)Nc1ccc(C(=O)NCC2CCCO2)cc1 (stereo unspecified) |  | -22.6% (inactive) |
| CC(=O)OC[C@@H]1O[C@@H](O/N=C2/C[C@@H](O)[C@@H](O)[C@@H]3[C@@H]4C(=O)N(C[C@@H]5CCCO5)C(=O)[C@H]4CC[C@@H]23)[C@H](OC(C)=O)[C@H](OC(C)=O)[C@@H]1OC(C)=O |  | -5.55% [at 11.4 µM] (inactive) |
| C[C@@]12C[C@H](O)[C@@H]3[C@H](CCC4=CC(=O)CC[C@]43C)[C@H]1CC[C@@H]2c1csc(N)n1 |  | 0.854% [at 11.4 µM] (inactive) |
| CC1(C)OC(C(N)=O)C(C(N)=O)O1 (stereo unspecified) |  | -8.75% (inactive) |
| Clc1cccc(Nc2ncnc3ccc(Br)cc23)c1 | 14.1 µM (active) |  |
| CCOC(=O)COc1c(OC)cc(Cl)cc1C1Nc2ccccc2C(=O)N1c1cccc(C)c1 (stereo unspecified) | 0.708 µM (active) |  |
| CC(C)=CCC/C(C)=C/CO/N=C1/C[C@@H](O)[C@@H](O)[C@@H]2[C@@H]3C(=O)N(C(C)(C)C)C(=O)[C@H]3CC[C@H]12 |  | 23% [at 11.4 µM] (inactive) |
| Nc1nonc1-c1noc(CCCN2C(=O)c3ccccc3C2=O)n1 |  | -29.3% (inactive) |
| CN1C(=O)/C(=C\c2ccccc2)Sc2ccc(C(=O)N3CCN(c4ccccn4)CC3)cc21 | 11.2 µM (active) |  |
